Our source for the activation factor values is PubChem BioAssay AID750 (Sanford-Burnham Center for Chemical Genomics, 2007).

The structures appear in SMILES notation. Out of some 86,000 compounds screened, about 140 (0.16%) were called active. The sample holds actives, similar compounds and a random draw of the others, so the mix is not that of the screen. A number with no mark means an inactive call.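 How the source made its calls: active means activation factor of at least 2 for MT1-MMP transcription at 10 µM; inactive means the rest.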

The assay in a line: MT1-MMP promoter reporter activation – cell-based, luciferase luminescence, primary screen (AID 750). The conditions noted are these: HT1080 MT1-MMP promoter luciferase reporter, overnight, at 10 µM, hits give high values. A general note: In a reporter assay the amount or activity of a reporter protein is the signal.
Regarding `O=C(NCCCN1CCCCC1)c1ccc2c(c1)NC(=O)C(N1CCOCC1)S2` (configuration not stated), the activation factor was 1.1.
Consider `Cc1ccn(C(CC(=O)c2ccc(Br)cc2)C(=O)O)n1` (configuration not stated), for which the activation factor was 1.1.
Regarding `COc1ccc(CN(Cc2ccco2)S(=O)(=O)c2ccc(S(=O)(=O)N3CCCC3)cc2)cc1`, the activation factor was 1.
For the molecule `Cc1ccc(C2(C(F)(F)F)N=C3Sc4cc(C)cc(C)c4N3C(=O)N2)cc1` (configuration not stated), the activation factor is 1.1.
Consider `O=C1/C(=C\Nc2ccccc2)CCN1c1ncccn1`, for which the activation factor was 1.9.
Turning to `CSc1nc2nc3c(c(=O)n2[nH]1)CCC3`, the activation factor was 1.2.
Then `CN(C)c1nc(N)nc(CSc2ccccn2)n1`, with 1.1.
In the case of `Cc1ccc(S(=O)(=O)c2c(COC(=O)c3cccc(Cl)c3)c(-c3ccccc3)nn2C)cc1`, the activation factor is 1.1.
For `COC(=O)C1CCN(CC(N)=O)CC1`, the activation factor is 1.1.
Then `CC(C)C(NC(=O)c1ccc(Cl)cc1)C(=O)O` (configuration not stated), with 1.1.
Then `Cc1nn(C)cc1CNC(=O)Nc1ccc(Cl)cc1`, with 1.7; and `CCOc1ccc(NC(=O)CCS(=O)(=O)c2ccc3c(c2)CCCN3C(=O)CC)cc1`, with 1.1; and `CCOc1ccc(NC(=O)c2ccccc2NS(C)(=O)=O)cc1`, with 1.3.
As for `CCOC(=O)C1=C(C)NC(=O)NC1c1ccccc1` (configuration not stated), the activation factor is 1.1.
Then `O=C(c1cc2c(s1)CCC2)N1CCN(c2ccccc2)CC1`, with 1.1; and `Cc1ccc2c(c1)c1ncn(CCC3=CCCCC3)c(=O)c1n2C`, with 1.3.
Take `COc1ccc(C(=O)Cc2cnn(-c3ccccc3)c2)c(O)c1`: the activation factor is 1.3.
On to `CC(C)CNC(=O)CC(c1ccccc1)c1c(O)ccc2ccccc12` (configuration not stated), for which the activation factor is 1.
For the molecule `O=C(Nc1nccs1)c1cc(S(=O)(=O)N2CCOCC2)c(Cl)cc1Cl`, the activation factor is 1.
Turning to `COc1ccc(CNc2ccc3c(c2)CCC3)cc1OC`, the activation factor was 1.1.
Turning to `COc1ccc(/C(O)=C2/C(=O)C(=O)N(CC3CCCO3)C2c2ccc(OC)c(OC)c2)cc1` (configuration not stated), the activation factor was 1.3.
`CCOn1c(SC(C)C)nc2ccccc2c1=O`: the activation factor is 1.1.
For `CCOc1cc(NC(=O)c2cnccn2)c(OCC)cc1NC(=O)c1ccc(C)cc1`, the activation factor was 1.3.
Then `Cc1cc(N/C=C\C(=O)c2ccc(Cl)c(Cl)c2)no1`, with 2.1 (active); and `COc1ccc(Br)cc1CN1CCN(C(=O)c2cccc(OC)c2OC)CC1`, with 1.1.
For `CC1CCC2(CC1)NC(=O)N(CC(=O)c1cccn1C)C2=O` (configuration not stated), the activation factor was 1.2.
As to `CC(C)NC(=O)CSc1nnc(COc2ccccc2Cl)o1`, the activation factor was 1.1.
Then `Cc1cc(NC(=O)CSc2nnc(-c3ccc(Cl)s3)o2)no1`, with 1.1.
Then `CCN1CCCC1Cn1cnc2c([nH]c3cc(OC)ccc32)c1=O` (configuration not stated), with 1.1.
With `Cc1ccc(/C=N/NC(=O)C2=NNC(c3ccccc3)(c3ccccc3)C2)c(O)c1`, the activation factor was 1.1.
The result for `CCCNC(=O)CN(Cc1ccccc1F)S(=O)(=O)c1ccc(C)cc1` reads 1.3.
On to `COc1cccc(NC(=O)CN2CCN(c3nc(-c4cccc(OC)c4)cs3)CC2)c1`, for which the activation factor was 1.2.
Then `CC1(C(=O)NCCc2c[nH]c3ccccc23)C=CC2(CCCCC2)N1C(=O)c1ccccc1` (configuration not stated), with 1; and `COc1ccc(S(=O)(=O)Nc2ccc3oc(C)c(C(C)=O)c3c2)cc1`, with 1.1; and `O=C(CC12CC3CC(CC(C3)C1)C2)Nc1ccc2c(c1)COC2=O`, with 1.
The result for `COc1cc(OC)cc(-c2cc3nc(C4CCN(C(=O)OC(C)(C)C)CC4)cc(=O)n3[nH]2)c1` reads 1.1; that for `Cc1cccc(-n2ncc3c(N4CCc5ccccc54)ncnc32)c1`, 1.5; that for `CC1=C(C(=O)OC(C)(C)C)C(c2ccc(Br)cc2)NC(=O)N1CCCC(=O)O` (configuration not stated), 1.1.
The result for `CCCNC(=O)NCc1ccc(N2CCCC2=O)cc1` reads 1.1.
`CC1(C)N=C(c2ccccn2)C(C)(C)N1O`: the activation factor was 1.
Then `C=C(Cl)COC(=O)C1C2C=CC(C2)C1C(=O)O` (configuration not stated), with 1.1.
For the molecule `CCCCNS(=O)(=O)c1ccc(S(=O)(=O)n2cnc3ccccc32)cc1`, the activation factor is 1.1.
Take `O=C(CN1C(=O)C2C3C=CC(C3)C2C1=O)Nc1nc(-c2ccccn2)cs1` (configuration not stated): the activation factor is 1.2.
The result for `CCOC(=O)c1c(C)nc2c(c1C)c(=O)oc1ccccc12` reads 1.1.
Then `COc1ccccc1NC(=O)CSc1nnc(C)n1CC1CCCO1` (configuration not stated), with 1.1; and `COC(=O)c1ccc(C(NC(=O)OCc2ccccc2)/C(C)=C/[C@@H](C)C(=O)NCc2ccc(OC)c(OC)c2)cc1` (some centres not stated), with 1.4.
For the molecule `O=C(NCCc1ccccc1)c1ccc(OCCOc2ccccc2)cc1`, the activation factor was 1.
The result for `CCOc1ccccc1NC(=O)c1cccnc1` reads 1.3; that for `COc1ccc(NC(=O)Cn2c(=O)n(Cc3ccco3)c(=O)c3ccccc32)cc1`, 1.
Then `COC(=O)CSc1nc2c(c(C3CC=CCC3)c1C#N)CCC2` (configuration not stated), with 1; and `COc1ccc(C(c2nnnn2C2CCCCC2)N2CCN(c3ccccc3F)CC2)cc1` (configuration not stated), with 1.1.
`O=C(COc1ccc(Cl)cc1)NCCSc1ccccc1`: the activation factor is 1.2.
The result for `Cc1ccc(S(=O)(=O)NCC(=O)N(CC(=O)NC(C)(C)C)Cc2cccs2)cc1` reads 1.1; that for `COc1ccc(C2=Nc3cc(C)ccc3OC2)cc1`, 0.9.
The result for `CCOc1ccc(-c2nc(C)sc2CC(=O)O)cc1` reads 1.
The result for `Cc1ccc(-n2cc3ccc([N+](=O)[O-])cc3n2)cc1` reads 0.9; that for `CC(C)OC(=O)CN1C(=O)C(=O)c2ccccc21`, 1.3; that for `C=C(C)C(=O)Nc1cccc(C(C)=O)c1`, 1.3.
As for `CC(C)CC[n+]1ccn(C2=C([O-])c3ccccc3C(=O)/C2=N\S(=O)(=O)c2ccccc2)c1`, the activation factor is 0.8.
Regarding `NC(=O)c1ncc(C(F)(F)F)cc1Oc1ccc(F)cc1`, the activation factor was 1.1.
Then `COC(=O)c1ccc(NC(=O)Nc2ccc(C)cc2)cc1`, with 1.6; and `COc1ccc(NC(=O)CSc2nc(NS(=O)(=O)c3ccc(C)cc3)cc(=O)[nH]2)cc1`, with 1.3; and `Cn1c(C(=O)OC(C(=O)NC2CCCCC2)c2ccccn2)cc2sccc21` (configuration not stated), with 1.2.
Regarding `O=C(Nc1nncs1)c1cccc(S(=O)(=O)N2CCCCC2)c1`, the activation factor was 1.
Consider `COc1ccc(N(CC(=O)NC2CCCCC2)C(=O)CNC(=O)c2ccco2)c(OC)c1`, for which the activation factor is 1.2.
Then `Cc1ccc(C2=CSC3=NS(=O)(=O)CCN23)cc1C`, with 1.1; and `Cc1ccc2c(c1)c1ncnc(N3CCc4ccccc4C3)c1n2C`, with 2 (active); and `CCn1c(CC(=O)Nc2ccc(C)cc2)nnc1SCC(=O)Nc1nc(C)cs1`, with 1.1.
As for `CCOC(=O)C1=C(CCc2ccccc2)NC(=O)NC1c1ccc2ccccc2c1` (configuration not stated), the activation factor was 1.4.
With `O=P(O)(CP(=O)(c1ccccc1)c1ccccc1)c1ccccc1O`, the activation factor is 1.2.
Regarding `CS(=O)(=O)N(CC(=O)N1CCN(Cc2ccccc2)CC1)c1ccc2c(c1)OCCO2`, the activation factor was 0.9.
Then `O=C(CN(c1ccccc1)S(=O)(=O)c1ccc(Cl)cc1)Nc1ccccc1C(=O)N1CCCC1`, with 0.9; and `CC(C)(C)N1CC(c2nc3ccccc3n2Cc2ccc(F)cc2)CC1=O` (configuration not stated), with 1.2.
`O=C1/C(=C/c2cccs2)CCc2ccccc21`: the activation factor is 1.8.
Regarding `O=C(CSC1=Nc2ccccc2C2=NC(CC(=O)NCc3ccco3)C(=O)N12)NCc1ccco1` (configuration not stated), the activation factor was 1.1.
The result for `COc1ccc(/C=N/Nc2nc3ccccc3o2)cc1OC` reads 1.7; that for `O=C(CCn1c(SCC(=O)c2ccccc2)nc2ccccc2c1=O)NCc1ccc(F)cc1`, 1.1.
